Bioassay records (PubChem BioAssay)
Sampled rows, rich in hits. Any-hit rate of the full collection: about 9.9%.
Tau fibril ThT – inhibitors of human tau fibril formation, thioflavin T binding; actives 2.1% (n = 270,000); recombinant tau K18 P301L, heparin-induced fibrillization, ThT fluorescence; P10636; Potency, µM (highest dose often 57.4 µM), actives largely listed as inhibitors; further: nearly all actives have a fitted effect of over 55% in size
Target sequence (P10636 561-689 P618L limits assumed): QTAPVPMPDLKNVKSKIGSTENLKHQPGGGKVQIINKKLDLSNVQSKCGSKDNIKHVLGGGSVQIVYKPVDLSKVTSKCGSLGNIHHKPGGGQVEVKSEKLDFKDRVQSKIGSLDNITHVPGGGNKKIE
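Fibril formation assay: tau K18 P301L at 15 uM with trace Alexa 594 label, heparin inducer 20 uM, pH 7 sodium acetate buffer, 37 C for 6 hr; endpoint ThT signal.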
Tau fluor cs – counter-screen for tau fibril formation inhibitors. tau K18 P301L (four-repeat tau fragment) Alexa594 fluorescence, heparin fibrillization. Potency, µM (highest dose often 57.7 µM). actives 0.93% (n = 280,000); further: nearly all actives have a fitted effect of over 55% in size
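Human K18 P301L tau (15 uM unlabeled plus 0.24 uM Alexa 594-labeled, final) in 100 mM sodium acetate pH 7 was mixed with compound and 20 uM heparin and incubated 6 hr at 37 C.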
Tau FP inhib – blocks human tau fibril formation measured by polarization. actives 0.39% (n = 280,000). K18 P301L tau heparin fibrillization, Alexa594 FP, 6 h. Potency, µM (top dose mostly 57.7 µM), usual class: inhibitors; further: nearly all actives have a fitted effect of over 55% in size
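K18 P301L tau (15 uM unlabeled/0.24 uM Alexa 594-labeled, final) + compound + heparin 20 uM final; 100 mM NaOAc pH 7; 6 hr 37 C; ThT 30 uM final added, 1 hr RT; FP ex 555/em 632 nm.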
HPGD inh – inhibitors of human 15-hydroxyprostaglandin dehydrogenase (HPGD); actives 4.3% (n = 150,000); Potency, µM, hits mostly inhibitors; P15428; purified HPGD, NADH fluorescence kinetic, PGE2 substrate; active means well fitted inhibition curve with a large enough effect, not every such curve was filed as active; inconclusive means small, poorly fitted or top-dose-only effect, or another doubt; inactive means no such curve, though single readings can be large or run the other way
Target sequence (P15428 whole entry, looked up): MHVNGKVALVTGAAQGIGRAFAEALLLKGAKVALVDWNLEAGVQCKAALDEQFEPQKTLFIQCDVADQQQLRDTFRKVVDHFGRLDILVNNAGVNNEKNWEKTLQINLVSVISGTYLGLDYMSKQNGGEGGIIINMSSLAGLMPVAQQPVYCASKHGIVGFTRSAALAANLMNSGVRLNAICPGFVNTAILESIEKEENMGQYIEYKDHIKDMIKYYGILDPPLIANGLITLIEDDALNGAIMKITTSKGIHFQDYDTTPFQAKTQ
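NADH formation kinetics: reaction with 30 uM PGE2 and 1 mM NAD+ (final), 20 nM enzyme, Tris-HCl pH 8 with Tween 20, after 15 min compound preincubation at room temperature. Fluorescence change, last versus first of five reads.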
ALDH1A1 block – blocks purified human ALDH1A1 activity | P00352 | Purified ALDH1A1, NADH fluorescence, propionaldehyde substrate | Potency, µM (titrated, usually from 75.3 µM), hits mostly inhibitors | actives 7.3% (n = 220,000) | AID 1030; active means well fitted inhibition curve with a large enough effect, not every such curve was filed as active; inconclusive means small, poorly fitted or top-dose-only effect, or another doubt; inactive means no such curve, though single readings can be large or run the other way
JMJD2E inh – blocks human JMJD2E demethylase activity | B2RXH2 | JMJD2E catalytic domain, FDH-coupled NADH fluorescence (FDH is formaldehyde dehydrogenase) | Potency, µM (top dose mostly 57.1 µM), hits mostly inhibitors | actives 1.6% (n = 230,000) | AID 2147; active means well fitted inhibition curve with a large enough effect, not every such curve was filed as active; inconclusive means small, poorly fitted or top-dose-only effect, or another doubt; inactive means no such curve, though single readings can be large or run the other way; further: nearly all actives have a fitted effect of over 50% in size
A number is an active result; - = inactive; ? = inconclusive; . = not tested or not shown; ! = not confirmed by another sample; [ ] = dose if it differs, or a comment. Unless noted, the call rests on the fitted dose curve; in most records, active means well fitted curve in the direction sought with a large enough effect; inconclusive means small, poorly fitted or top-dose-only effect, or another doubt; inactive means no such curve, though single readings can be large; an effect the other way counts as inactive or inconclusive.

SMILES	Tau fibril ThT	Tau fluor cs	Tau FP inhib	HPGD inh	ALDH1A1 block	JMJD2E inh
S=c1[nH]nc(Cc2ccccc2)n1-c1cccc2ccccc12	-	-	-	15.8µM	?	-
CCN(CC)S(=O)(=O)c1ccc(N2CCOCC2)c(NC(=O)COc2ccc(Cl)cc2)c1	-	-	-	.	.	-
COc1ccc(-c2csc(C)n2)cc1	-	-	-	-	-	-
Cc1cc(NC2CCCCC2)nc(-c2ccccc2O)n1	-	-	-	.	-	-
COc1cc(/C=C(\C#N)c2nc3ccccc3[nH]2)c([N+](=O)[O-])cc1OCc1ccccc1	?	?	?	?	0.56µM	-
O=C(/C=C/c1c(Cl)cccc1Cl)NCc1ccco1	-	-	-	?	-	-
N#CC1=C2SCN(Cc3ccccc3)CN2C(=O)CC1c1ccc2c(c1)OCO2 (stereo unspecified)	20µM	-	?	25.1µM	7.94µM	?
Cc1ccc(/C=C/C(=O)N2CCN(S(=O)(=O)c3c(C)c(C)cc(C)c3C)CC2)o1	?	-	-	25µM	14µM	-
OC1CC(c2ccco2)NC2(CCCCC2)C1 (stereo unspecified)	-	-	-	-	?	22.4µM
Cc1cc(C)nc(-n2nc(C)c3c2NC(=O)CC3c2ccccc2OC(C)C)n1 (stereo unspecified)	-	-	-	.	.	.
CC(C)OC(=O)CSc1nnc(-c2cnccn2)n1-c1ccccc1	-	-	-	-	-	-
COc1ccccc1NC(=O)Cn1c(O)c(N=NC(=O)c2ccccc2O)c2ccccc21	?	-	-	.	1.6µM	-
COc1ccc(S(=O)(=O)NC(C)C)cc1C(=O)N1CCOCC1	-	-	-	.	-	-
COC(=O)c1scc(-c2ccc(C)cc2)c1S(=O)(=O)N1CCN(c2ccc(C(C)=O)cc2)CC1	?	-	-	.	.	.
COc1cc(-c2ccno2)ccc1S(=O)(=O)N1CCN(c2ccc(C(C)=O)cc2)CC1	?	-	-	.	.	.
COc1ccc(N2C=C3C(=O)C(C)(OC(=O)CCc4ccccc4)C(=O)C=C3C=C2c2ccc(C#N)cc2)cc1 (stereo unspecified)	?	-[11.6 µM]	?	-	-[13.5 µM]	20µM!
COCCN(C(=S)Nc1ccc(C)cc1C)C(C)c1ccco1 (stereo unspecified)	-	-	-	.	-	-
Cc1ccccc1C(=O)Nc1cccc(C(=O)OCc2cc(=O)n3c(C)csc3n2)c1	-	-	-	.	.	.
FC(F)(F)c1cnc(NNC(=S)Nc2ccc(Cl)cc2)c(Cl)c1	?	?	-	-	5.01µM	?
CC1CC2=C(NC(=S)NC2c2cccc(F)c2)/C(=C/c2cccc(F)c2)C1 (stereo unspecified)	-	-	-	.	1.26µM	?
C/C=C/c1ccc(OCCCCOc2c(OC)cccc2OC)c(OC)c1	-	-	-	?	-	-
Cc1ccc(CN2C(=O)C3(SCC(=O)N3c3ccc(C)c(C)c3)c3ccccc32)cc1 (stereo unspecified)	?	-	-	.	.	.
COc1ccc(C(=O)NCC(=O)N=Nc2c(O)n(C)c3ccccc23)cc1OC	?	-	-	.	.	-
Cc1cc(-c2n[nH]c(=S)n2/N=C/c2sccc2C)n[nH]1	-	-	-	22µM	-	-
Cc1cc(C)n(C)c(=O)c1C#N	-	-	-	.	-	-
SMILES	Tau fibril ThT	Tau fluor cs	Tau FP inhib	HPGD inh	ALDH1A1 block	JMJD2E inh
COc1ccccc1Nc1ncc(-c2cccs2)s1	14µM	16µM[quencher]	-	-	?	-
CCOC(=O)/C(=N/Nc1ccc(C)cc1)S(=O)(=O)c1ccc(Cl)cc1	?	-	-	-	?	-
CC(=O)N1c2c(cc(Br)cc2S(=O)(=O)N2CCN(c3cccc(Cl)c3)CC2)CC1C (stereo unspecified)	-	-	-	.	.	.
CCOC(=O)N1CCN(S(=O)(=O)c2ccc([N+](=O)[O-])cc2)CC1	-	-	-	.	-	-
CCOC(=O)C1=C(C)N(c2ccc(C)c(C)c2)C(=O)/C1=C\c1ccco1	28µM	-	?	-	-	-
COCCNc1cc(N2CCN(C3CCCCC3)CC2)c2noc3c2c1C(=O)c1ccccc1-3	11µM	-	-	.	.	.
O=C1NC(c2ccccc2)=C(c2ccc3ccccc3n2)C(c2ccncc2)N1 (stereo unspecified)	11µM	?	-	.	-	-
CCn1cc(C(=O)NCc2ccccc2)c(=O)c2cc(S(=O)(=O)N3CCOCC3)ccc21	-	-	-	.	.	.
O=C(Nc1ccc(N2CCN(C(=O)c3ccc(Cl)cc3)CC2)cc1)c1ccc([N+](=O)[O-])o1	13µM	?	-	.	-	-
COc1cccc(/C=N/NC(=O)C(=O)NCc2ccco2)c1O	-	-	-	-	-	12.6µM
